Test results published in PubChem BioAssay (NCI).
This is part of a sample that, as a whole, favours compounds with a hit. Of some 83,000 tested, about 20% had one in any assay.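 Single-dose data. Exposure time 48 hours. Values below 10 considered active.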 Active and inactive are the calls of the source.

What was measured:
Assay in all cases: NCI-60 one-dose screen, 48 h (100 = growth as untreated, 0 = no growth, -100 = all killed)
Conditions in all cases: 10 µM
[1] = system: NCI-H23 lung
[2] = system: NCI-H226 lung
[3] = system: NCI-H322M lung
[4] = system: HOP-62 NSCLC
[5] = system: NCI-H460 lung
[6] = system: HOP-92 NSCLC
[7] = system: NCI-H522 lung
[8] = system: A549/ATCC NSCLC
[9] = system: 786-0 renal
[10] = system: COLO 205 colon
[11] = system: DU-145 prostate
[12] = system: K-562 leukemia
[13] = system: MALME-3M melanoma
[14] = system: MDA-MB-231 breast
[15] = system: SF-268 CNS
[16] = system: SF-295 CNS
[17] = system: SF-539 CNS
[18] = system: UACC-257 melanoma
[19] = system: M14 melanoma

Measured: growth

Cc1ccc2nc(-c3ccc(-c4nnc(SCC(=O)Nc5ccc(Cl)cc5)o4)cc3)[nH]c2c1
active: [2] 9.53% | [5] 6.19%
inactive: [1] 29.1% | [3] 27.6% | [4] 61.8% | [6] 84.9% | [7] 51.1% | [8] 29.1% | [9] 68.5% | [10] 46.1% | [11] 45% | [12] 18% | [13] 26.2% | [14] 10.6% | [15] 68.6% | [16] 21.4% | [17] 57% | [18] 102% | [19] 53.6%

Cc1ccn2c(C(=O)c3ccc(Br)cc3)cc(-c3cc(-c4ccc(N(C)C)cc4)c(C#N)c(N)n3)c2c1
active: [13] -1.54%
inactive: [1] 27.6% | [2] 60.5% | [3] 41% | [4] 78.8% | [5] 54.4% | [6] 31.2% | [7] 45.3% | [8] 70.2% | [9] 40.9% | [10] 47.5% | [11] 56.2% | [12] 68.7% | [14] 39.5% | [15] 68% | [16] 68.1% | [17] 24.2% | [18] 79.7% | [19] 57.7%

COc1cc(C2CC(c3ccccc3)=Nc3c(N)nc(N)nc3N2)ccc1Oc1nc(Nc2ccc(F)cc2)nc(N(C)C)n1 (centres undefined)
inactive: [1] 43.9% | [2] 40.4% | [3] 71.7% | [4] 85.7% | [5] 10.6% | [6] 16.3% | [7] 65.6% | [8] 66.3% | [9] 43.4% | [10] 28% | [11] 48% | [12] 17.9% | [13] 32.4% | [14] 31% | [15] 55% | [16] 45.9% | [17] 63% | [18] 45.4% | [19] 46.6%

OCCCNc1oc(-c2ccccc2)nc1[P+](c1ccccc1)(c1ccccc1)c1ccccc1
active: [1] -1.07% | [2] -5.46% | [5] 3.97% | [6] -24.1% | [7] 2.08% | [10] -52.3% | [11] 8.36% | [13] -26% | [14] -8.13% | [15] 6.17% | [16] 2.62% | [17] 4.68% | [18] -10.3%
inactive: [3] 31.9% | [4] 17.9% | [8] 29.6% | [9] 11.2% | [12] 11.1% | [19] 10.1%

CC(=O)NS(=O)(=O)c1ccc(NC(=O)CSC2=NC(c3ccccc3)C(C(C)=O)=C(C)N2)cc1 (centres undefined)
inactive: [1] 97.5% | [2] 109% | [3] 105% | [4] 103% | [5] 121% | [6] 134% | [7] 98.4% | [8] 98.1% | [9] 103% | [10] 126% | [11] 120% | [12] 104% | [13] 103% | [14] 110% | [15] 107% | [16] 101% | [17] 107% | [18] 106% | [19] 107%

N#Cc1c(-c2ccc(Cl)cc2)cc(-c2ccccc2)nc1OCc1ccccc1
inactive: [1] 76.7% | [2] 74.7% | [3] 96.6% | [4] 84.9% | [5] 51.9% | [6] 90.8% | [7] 69.3% | [8] 73.8% | [9] 107% | [10] 106% | [11] 90.7% | [12] 45% | [13] 102% | [14] 80.2% | [15] 92.9% | [16] 66.2% | [17] 75.2% | [18] 80.6% | [19] 90.9%

O=C(CSc1nnc(-c2c[nH]c3ccccc23)n1-c1ccccc1)c1ccc(Br)cc1
inactive: [1] 54% | [2] 39.1% | [3] 45.7% | [4] 73.6% | [5] 34.5% | [6] 28.1% | [7] 46.3% | [8] 29.9% | [9] 82.4% | [10] 13.5% | [11] 58.5% | [12] 82% | [13] 71% | [14] 66% | [15] 49.1% | [16] 33.7% | [17] 62% | [18] 52.6% | [19] 51%

Cc1ccn2c(C(=O)c3ccccc3)cc(-c3cc(-c4ccc(N(C)C)cc4)c(C#N)c(N)n3)c2c1
active: [17] -62.1%
inactive: [1] 46.1% | [2] 16.7% | [3] 75.1% | [4] 53.1% | [5] 56% | [6] 23.6% | [7] 79.4% | [8] 45.9% | [9] 21% | [10] 66.2% | [11] 56.4% | [12] 70.9% | [13] 63.6% | [14] 25.7% | [15] 61.2% | [16] 69.3% | [18] 85.7% | [19] 81.3%

[2H]C([2H])([2H])Oc1ccc2ncc(C#Cc3cncc(C(=O)Nc4ccc(CN5CCN(C)CC5)c(C(F)(F)F)c4)c3)n2n1
active: [1] -80.5% | [2] -65.8% | [3] -98.9% | [4] -41% | [5] 2.44% | [6] -66.6% | [7] -40.4% | [8] -33% | [9] -28.6% | [10] -62.2% | [11] -98.8% | [12] 1.31% | [13] -81.1% | [14] -90.5% | [15] -42.8% | [16] -77% | [17] -90.2% | [18] -65.9% | [19] -61.9%

CN1CCCN(Cc2ccc(C(=O)Nc3cccc(Nc4ccc5c(O)cccc5n4)c3)cc2C(F)(F)F)CC1
active: [1] -82.1% | [3] -72.1% | [4] -69.8% | [5] -85.3% | [6] -51.5% | [7] -83.4% | [8] -61.4% | [9] -74.8% | [10] -64.4% | [11] -44.5% | [13] -95.9% | [14] -75.6% | [15] -55.6% | [16] -91% | [17] -98.3% | [18] -81.3% | [19] -84.7%
inactive: [2] 57.4% | [12] 11.5%

C=C[C@@]12CN3CC[C@]1(O)[C@@](C(=O)OC)(CO2)c1[nH]c2ccccc2c1C3
inactive: [1] 78% | [2] 83.1% | [3] 93.7% | [4] 99.5% | [5] 87.2% | [6] 54.9% | [7] 22.3% | [8] 87.6% | [9] 84% | [10] 33.7% | [11] 68.3% | [12] 33.9% | [13] 95.5% | [14] 76.9% | [15] 85.3% | [16] 71% | [17] 71.9% | [18] 49.7% | [19] 64.4%

O=c1[nH]c2ccccc2cc1CSc1ccc(Nc2nccc(-c3ccc4ccccc4c3)n2)cc1
inactive: [1] 18.1% | [2] 19% | [3] 70.1% | [4] 74.7% | [5] 24.3% | [7] 71.5% | [8] 22.4% | [9] 51.7% | [10] 25.3% | [11] 25.5% | [12] 64% | [13] 39% | [14] 30.5% | [15] 72.1% | [16] 89.6% | [17] 16.1% | [18] 105% | [19] 69.8%
active: [6] -3.82%

COc1ccc(-c2nc(Nc3ccccc3S(N)(=O)=O)c3ccccc3n2)cc1
inactive: [3] 35.1% | [4] 77.7% | [7] 59.7% | [10] 75.9% | [12] 34.1% | [15] 22.5% | [16] 61.3% | [18] 91.2% | [19] 75.8%
active: [1] -0.0975% | [2] -43% | [5] -24.9% | [6] 4.23% | [8] -2.67% | [9] -16.5% | [11] 7.82% | [13] -7.51% | [14] -33.6% | [17] -4.27%

COc1cc(NC(=O)CSc2nnc(-c3ccc4nc(-c5ccc(Cl)cc5)[nH]c4c3)o2)cc(OC)c1OC
inactive: [1] 40.3% | [2] 38.7% | [3] 90.8% | [4] 89.7% | [5] 67.2% | [6] 128% | [7] 45.1% | [8] 90.4% | [9] 78.3% | [10] 82.4% | [11] 73.8% | [12] 31.3% | [13] 66.5% | [14] 75.2% | [15] 76.1% | [16] 48% | [17] 43.7% | [18] 94.4% | [19] 69.5%

Cc1cc(C)nc(NS(=O)(=O)c2ccc(N/C(N)=N/c3nccc(-c4cccs4)n3)cc2)n1
inactive: [1] 90% | [2] 77.8% | [3] 95.6% | [4] 83% | [5] 99.2% | [6] 107% | [7] 90.5% | [8] 99.7% | [9] 111% | [10] 105% | [11] 109% | [12] 89.3% | [13] 94.2% | [14] 87% | [15] 99.4% | [16] 92.6% | [17] 80.4% | [18] 111% | [19] 106%

CN(C)c1ccc(/C=C/c2nc3ccccc3c(=O)n2CC(=O)Nc2ccccc2)cc1
active: [2] -6.92% | [17] -26.8%
inactive: [1] 58.8% | [3] 48.6% | [4] 37.3% | [5] 16.8% | [6] 15.3% | [7] 48.7% | [8] 33.6% | [9] 20.1% | [10] 69.6% | [11] 42.1% | [12] 55.6% | [13] 15.7% | [14] 33.4% | [15] 57.3% | [16] 35.5% | [18] 60.4% | [19] 81.4%
